This is a sample that favours compounds with a hit; in the whole collection about 3% have one here.
ABHD5 PLIN5 PPI = blocks binding of human ABHD5 to perilipin-5; Q00G26+Q8WTS1; Split G. princeps luciferase complementation, luminescence, 4 h; inhibition, % at 4 µM; 360,000 compounds, 0.78% hits;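 active = inhibition above the mean inhibition across every tested compound plus 3 SD, cut at about 22% in these data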
Target sequence (Q00G26 whole entry, looked up): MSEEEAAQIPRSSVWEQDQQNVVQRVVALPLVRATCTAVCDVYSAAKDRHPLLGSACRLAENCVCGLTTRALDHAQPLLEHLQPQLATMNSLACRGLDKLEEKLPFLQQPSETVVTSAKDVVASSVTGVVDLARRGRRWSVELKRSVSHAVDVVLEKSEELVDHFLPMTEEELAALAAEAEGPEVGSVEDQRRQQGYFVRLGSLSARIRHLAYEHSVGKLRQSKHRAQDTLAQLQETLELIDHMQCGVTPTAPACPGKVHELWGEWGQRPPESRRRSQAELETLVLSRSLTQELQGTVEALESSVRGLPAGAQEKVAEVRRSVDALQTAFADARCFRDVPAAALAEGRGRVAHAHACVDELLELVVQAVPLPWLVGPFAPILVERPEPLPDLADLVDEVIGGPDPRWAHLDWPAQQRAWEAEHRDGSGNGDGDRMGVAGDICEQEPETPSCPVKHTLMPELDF
Target sequence (Q8WTS1 whole entry, looked up): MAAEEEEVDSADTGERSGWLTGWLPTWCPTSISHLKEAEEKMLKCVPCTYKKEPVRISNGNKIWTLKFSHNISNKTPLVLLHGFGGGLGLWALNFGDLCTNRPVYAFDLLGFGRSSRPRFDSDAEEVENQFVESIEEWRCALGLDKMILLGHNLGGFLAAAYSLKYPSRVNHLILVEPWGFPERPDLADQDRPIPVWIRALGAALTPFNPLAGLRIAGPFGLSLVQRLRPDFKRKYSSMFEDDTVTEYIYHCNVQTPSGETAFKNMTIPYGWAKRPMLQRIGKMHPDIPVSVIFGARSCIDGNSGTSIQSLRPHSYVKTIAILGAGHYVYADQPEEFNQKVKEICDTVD
Peg3 prom inh = Peg3 promoter activity inhibition; AID 588405; inhibition, % at 20 µM; 360,000 compounds, 1.7% hits; HeLa PEG-Prom luciferase reporter, luminescence, overnight;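 active = inhibition of at least 50% at 20 µM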
HIF-2a inh = inhibitors of HIF-2a; 786-0 RCC cells HIF-2a reporter, luciferase luminescence, overnight; inhibition, % at 18.8 µM; 360,000 compounds, 0.72% hits;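 active = inhibition of the luminescence signal of 40% or more relative to plate controls, in a single-dose primary screen at 18.75 µM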
CF NFkB block = inhibitors of cystic fibrosis induced NF-kB; KKLEB NF-kB-GFP reporter, PAF-induced, GFP fluorescence overnight; inhibition, % at 5 µM; 360,000 compounds, 0.86% hits; AID 588850;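 active = at least 50% inhibition at 5 µM, scaled per plate between neutral and stimulator controls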;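 note: PAF is a Pseudomonas aeruginosa culture filtrate used as stimulus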
MITF TRPM1 inh = reduces MITF-dependent TRPM1 promoter luciferase signal; SK-MEL-5 TRPM1 promoter luciferase, 24 h; inhibition, % at 12.5 µM; 330,000 compounds, 0.83% hits;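 active = mean inhibition across replicates of 60% or more, whatever share of single replicates reaches that level; inconclusive = some that reach 60%, reason not given; inactive = mean inhibition across replicates below 60%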
KKLEB cytotox = CF airway cell cytotoxicity counter-screen | 360,000 compounds, 0.36% hits | KKLEB CF airway cells viability, ATPlite luminescence, overnight; stronger effect = lower value; cells stimulated with P. aeruginosa culture filtrate | activity change (cytotoxicity), % at 5 µM;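 active = corrected activity change at or below -50% at 5 µM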
CF NFkB conf = CF NF-kB inhibition confirmation, single concentration; shares compounds with CF NFkB block; KKLEB CF airway cells, PAF-induced NF-kB-GFP fluorescence, overnight; inhibition, % at 5 µM; 1,300 compounds, 64% hits; AID 602472; in the data active = inhibition above about 40%;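 note: stimulus PAF is a Pseudomonas aeruginosa filtrate and not platelet activating factor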
ABHD5-PLIN5 conf = ABHD5-PLIN5 interaction inhibition, confirmed. shares compounds with ABHD5 PLIN5 PPI. biochemical ABHD5-PLIN5 interaction, luminescence. inhibition, % at 4 µM. 2,200 compounds, 67% hits. AID 651612; in the data active = inhibition above about 23%
HNF4 split-luc = HNF4 split-luciferase signal hit, counter-screen. HNF4 dimerization, luminescence, biochemical. inhibition, % at 4 µM. 2,200 compounds, 77% hits. AID 651674. shares compounds with ABHD5 PLIN5 PPI;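 active = mean inhibition across replicate wells exceeding the computed hit threshold, cut at about 13% in these data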;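 note: light from luciferase halves that rejoin when HNF4 fusion proteins dimerize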
Mdm2-MdmX confirm = confirmation of inhibitors of human Mdm2/MdmX interaction, set 2 | SaOS-2 split-luciferase Mdm2/MdmX complementation, luminescence | shares compounds with HIF-2a inh | 740 compounds, 99% hits | inhibition, % at 8 µM;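 active = mean inhibition of the luminescence signal across two replicates at or above 26 percent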
HIF-2a inh conf = HIF-2a inhibition, single concentration confirmation | AID 651580 | 1,800 compounds, 56% hits | shares compounds with HIF-2a inh | 786-0 RCC cells, HIF-2a luciferase reporter luminescence, overnight | inhibition, % at 18.8 µM;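 active = mean inhibition across four replicates of at least 40 percent at the single tested concentration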
HIF-1a counter = inhibits HIF-1a reporter, a counter-screen for HIF-2a inhibitors; 1,800 compounds, 72% hits; inhibition, % at 18.8 µM; AID 651589; MiaPaCa-2 HIF-1a luciferase reporter, desferoxamine, overnight; shares compounds with HIF-2a inh;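 active = mean inhibition of the reporter signal across four replicates at the single tested dose of 50% or more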
Hits are given with their value; – = inactive; ? = inconclusive; · = not tested or not shown.

SMILES	ABHD5 PLIN5 PPI	Peg3 prom inh	HIF-2a inh	CF NFkB block	MITF TRPM1 inh	KKLEB cytotox	CF NFkB conf	others
COc1cc2c(c(OC)c1O)-c1ccc(OC)c(=O)cc1C(NC(=O)C(F)(F)F)CC2 (stereo not given)	–	–	–	51	–	–	87
CC(=O)c1c(C)n(C2CCCCC2)c2ccc(O)cc12	–	–	–	96	–	–	100	Mdm2-MdmX confirm=85
CCC1(Cc2ccccc2)C(=O)NC(=S)N(C)C1=O (stereo not given)	–	–	–	–	–	–	·
O=C1NC(=O)C(=Cc2ccc(N3CCN(C(=O)c4ccccc4)CC3)c([N+](=O)[O-])c2)C(=O)N1	41	–	–	–	–	–	·	ABHD5-PLIN5 conf=91;HNF4 split-luc=90
FC(F)(F)c1cccc(NC2=NCCS2)c1	–	–	–	–	·	–	·
COc1ccc2nc(-c3ccc(CN4CCC(n5c(=O)[nH]c6ccccc65)CC4)cc3)c(-c3ccccc3)nc2c1	–	·	–	·	·	·	·
C=C1C(C)C2C(Cc3ccccc3)NC(=O)C23OC(=O)/C=C/C(O)CCCC(C)C/C=C/C3C1O (stereo not given)	–	58	–	76	–	–	97
CCC(c1nnnn1-c1ccc(OC)cc1)N1CCC(n2c(=O)[nH]c3ccccc32)CC1 (stereo not given)	–	–	–	–	·	–	·
Nc1c(C(=O)NCc2ccco2)c2nc3ccccc3nc2n1Cc1ccc(F)cc1	–	–	–	–	–	–	·
COC(=O)C1=C(c2ccc3ccccc3c2)C[C@@H]2CC[C@H]1N2C(=O)NCc1ccc(C(F)(F)F)cc1	–	–	–	–	–	–	·
Cc1c(C(=O)c2cccc3ccccc23)c2cccc3c2n1[C@H](CN1CCOCC1)CO3	–	79	70	55	–	–	64	HIF-2a inh conf=46;HIF-1a counter=79
Fc1cccc(-c2ccc3c(c2)CNCc2cnnn2-3)c1	–	–	–	–	·	–	·
C[C@H]1COc2cc(N3CCN(C)CC3)ccc2S(=O)(=O)N1	–	·	–	·	·	·	·
COc1ccc(OC(=O)N(C)C[C@@H]2OCc3cnnn3CCCC(=O)N([C@H](C)CO)C[C@H]2C)cc1	–	–	–	–	·	–	·
COc1ccc(-c2ccc3c(c2)CNCc2cnnn2-3)cc1	–	–	–	–	·	–	·
COc1cc2c(cc1OC)C13CCN4CC5CCOC6CC(=O)N2C1C6C5CC43 (stereo not given)	–	–	–	–	–	–	·
CC(C)C(O)(C(=O)OCC1=CCN2CCC(O)C12)C(C)O (stereo not given)	–	–	–	–	·	–	·
COc1cc(O)cc2c1C(=O)OC(C)CCCC(=O)CCC/C=C\2 (stereo not given)	–	–	–	–	–	–	·
CC12CC(=O)C3C(CCC4CC(=O)C=CC43C)C1CCC2=O (stereo not given)	–	–	–	66	–	–	–
Cc1ncoc1C(=O)NCC1=C(c2ccc(S(C)(=O)=O)cc2)C[C@@H]2CC[C@H]1N2Cc1ccco1	–	–	–	–	·	–	·
CCCCn1c(NC(=O)c2ccco2)c(C(=O)OCC)c2nc3ccccc3nc21	31	–	–	–	–	–	·	ABHD5-PLIN5 conf=41;HNF4 split-luc=62
CSCCC(c1nnnn1-c1ccc2c(c1)OCCO2)N1CCC2(CC1)C(=O)NCN2c1ccccc1 (stereo not given)	–	–	–	–	·	–	·
Cc1ccc2[nH]c(C)c(CCNCc3ccco3)c2c1	–	–	–	–	–	–	·
COc1ccc2c(c1)[nH]c1c(C)nccc12	–	–	38	57	–	–	83	HIF-2a inh conf=–;HIF-1a counter=86
Cc1cccc(N2C(=O)NC(=O)/C(=C\c3cnc(-c4ccccc4)nc3)C2=O)c1	–	–	–	–	–	–	·
SMILES	ABHD5 PLIN5 PPI	Peg3 prom inh	HIF-2a inh	CF NFkB block	MITF TRPM1 inh	KKLEB cytotox	CF NFkB conf	others
CN1C(=O)C(=Cc2cccnc2)C(=O)N(C)C1=O	27	–	–	–	–	–	·	ABHD5-PLIN5 conf=37;HNF4 split-luc=49
Cc1cc(C)cc(N2C(=O)NC(=O)/C(=C\c3cccn3-c3ccccc3)C2=O)c1	25	75	43	–	66	–	·	ABHD5-PLIN5 conf=58;HNF4 split-luc=70
Cc1cccc(C)c1-n1nnnc1C(c1cccs1)N1CCC2(CC1)C(=O)NCN2c1ccccc1 (stereo not given)	–	–	–	–	·	–	·
C[C@H]1CCCC(=O)CCC/C=C/c2cc(O)cc(O)c2C(=O)O1	–	–	–	51	–	–	58
Brc1ccc2c(c1)C(OC1CN3CCC1CC3)c1ccccc1CS2 (stereo not given)	29	110	–	–	?	–	·	ABHD5-PLIN5 conf=–;HNF4 split-luc=12
C[C@@H]1CN([C@@H](C)CO)C(=O)CCCn2cc(nn2)CO[C@H]1CN(C)C(=O)Oc1cccc2ccccc12	–	–	–	–	·	–	·
O=c1[nH]c2ccccc2n1C1CCN(Cc2ccc(-c3nc4ccc(F)cc4nc3-c3ccccc3)cc2)CC1	–	·	–	·	·	·	·
CCCCn1nnnc1C(CCc1ccccc1)N1CCC(n2c(=O)[nH]c3ccccc32)CC1 (stereo not given)	–	82	–	88	·	–	74
COc1ccc(-n2nnnc2C(CCc2ccccc2)N2CCC(n3c(=O)[nH]c4ccccc43)CC2)cc1 (stereo not given)	–	99	–	75	·	–	88
COc1ccc(C(c2nnnn2-c2ccc3c(c2)OCCO3)N2CCC(n3c(=O)[nH]c4ccccc43)CC2)cc1 (stereo not given)	–	63	–	61	·	–	–
O=C1C=CC(=O)C2C1C1(Cl)C(Cl)=C(Cl)C2(Cl)C1(Cl)Cl (stereo not given)	–	65	–	54	–	–	–

High-throughput results (PubChem BioAssay)
